Laboratory results as given in PubChem BioAssay (NCATS).
Records with an inconclusive call do not appear. Activity calls are given as the source filed them. Unless noted, calls come from the whole dose curve; as a rule, active = well fitted curve in the direction sought with a large enough effect; inconclusive = small, poorly fitted or top-dose-only effect, or another doubt; inactive = no such curve, though single readings can be large; an effect the other way counts as inactive or inconclusive.

What was measured:
[1] = molecular target: Lysosomal acid glucosylceramidase (Homo sapiens) (UniProt P04062); assay: Glucocerebrosidase-p2 (AID 348; in the data active = potency below about 10 µM; note: potency is the fitted concentration of half-maximal effect); conditions: purified GBA, blue fluorogenic substrate, 40 min
How it was run: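 Compounds titrated from 0.6 nM upwards against 0.2 nM enzyme in pH 5.9 citric acid/KH2PO4, taurocholate, tween-20; blue fluorogenic substrate 80 uM, 40 min room temperature, stopped and read Ex 365/Em 440 for AC50.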

[2] = AP1 Signaling Pathway (AID 357; active = well fitted curve in either direction with a large enough effect, not every such curve was filed as active;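 note: ME-180 reporter cells stimulated with EGF at its EC50 level; % is set by controls: 0 for no effect and ±100 for the full control effect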); conditions: ME-180 AP-1-bla reporter, EGF-induced, beta-lactamase ratio, 5 h; at 7.69 µM (top of the series) unless noted
How it was run: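 A ratiometric CCF4 readout (405 nm excitation; 460 and 530 nm emission) quantified AP-1-driven beta-lactamase in ME-180 cells after 5 h with compound and EC50 EGF; AC50 values were derived for activators and inhibitors.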

[3] = molecular target: Cytochrome P450 1A2 (Homo sapiens) (UniProt P05177); assay: p450-cyp1a2 (AID 410; calls by dose curve; note: potency is the fitted concentration of half-maximal effect); conditions: recombinant CYP1A2, luciferin-ME demethylation, luminescence; series mostly up to 57 µM
How it was run: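 Luminescent readout of luciferin formed from Luciferin-ME by human CYP1A2; data normalized against complete inhibition by 57 uM furafylline. Enzyme 20nM, substrate 100uM at Km, 100mM KPO4 buffer, 60 min reaction at room temperature.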

[4] = NFAT Signaling Pathway (AID 444; active = well fitted curve in either direction with a large enough effect, not every such curve was filed as active;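 note: carbachol stimulus at about its EC50 of 1 µM final; % is set by controls: 0 for no effect and ±100 for the full control effect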); conditions: Jurkat NFAT-bla M1, carbachol, beta-lactamase ratio, 5 h; at 7.69 µM (top of the series) unless noted
How it was run: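 Read-out: CCF4 FRET ratio (460 nm/530 nm) after 1 h RT dye loading, used for %activity and AC50 from titration series. Cells: Jurkat NFAT-β-lactamase/M1 line, treated with compound plus 1 uM carbachol for 5 h, 37 °C.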

[5] = Stat Signaling Pathway (AID 446; active = well fitted curve in either direction with a large enough effect, not every such curve was filed as active;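 note: ME-180 cervical cancer cells given 40 pM IL-6 alongside compound; SIE-controlled beta-lactamase reporter measured as 460/530 nm FRET emission ratio; % is set by controls: 0 for no effect and ±100 for the full control effect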); conditions: ME-180 SIE beta-lactamase reporter, IL-6 stimulated, 5 h; at 7.69 µM (top of the series) unless noted
How it was run: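 Screening format detects activators and inhibitors alike: ME-180 SIE-bla cells stimulated at 40 pM IL-6 for 5 hrs with compound, then dual-emission beta-lactamase read at 405 nm excitation.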

[6] = molecular target: Glucocorticoid receptor (Homo sapiens) (UniProt P04150); assay: GR-GFP Redistribution (AID 450;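 active = compounds whose dose series gives a full or clear partial fitted curve of increased nuclear translocation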; note: potency is the fitted concentration of half-maximal effect); conditions: U2OS GR-GFP nuclear translocation, laser cytometry, 2 h
[7] = molecular target: Glucocorticoid receptor (Homo sapiens) (UniProt P04150); assay: GR-EFC Redistribution (AID 451; calls by dose curve; note: potency is the fitted concentration of half-maximal effect); conditions: CHO-K1 GR-EFC translocation, beta-gal luminescence, 2 h
How it was run: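 Translocation of GR-ED fusion to nuclear EA restores b-gal, read by luminescence after 1 h room-temperature detection. Engineered CHO-K1 biosensor cells, 1,000/well, exposed 2 h at 37 C to titrations up to 46 uM final.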

[8] = molecular target: Mitogen-activated protein kinase 10 (Mus musculus) (UniProt Q61831); assay: JNK3 AlphaScreen Assay (AID 530; active = well fitted curve in either direction with a large enough effect, not every such curve was filed as active;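 note: kinase came from lysate of stimulated human HepG2 cells; signal reports phosphorylation of biotinylated GST-cJun 1-79 at Ser73 with 10 µM ATP; % is set by controls: 0 for no effect and ±100 for the full control effect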); conditions: JNK3 lysate, c-Jun phosphorylation; series mostly up to 57.1 µM
How it was run: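 Compound titrations were preincubated 15 minutes at room temperature with substrate, antibody and pre-activated JNK3-containing HepG2 lysate. Reactions were started with 10 uM ATP and stopped with EDTA-containing bead buffer for AlphaScreen detection.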

[9] = molecular target: 3',5'-cyclic-AMP phosphodiesterase 4B (Homo sapiens) (UniProt Q07343); assay: qHTS Assay for Inhibitors of PDE-IV (AID 607; active = well fitted activation curve with a large enough effect in the main read-out, with a control signal flat, not every such curve was filed as active; note: % of control where 0% means no effect); conditions: HEK293 ACTOne CNG channel cells, membrane potential fluorescence; series mostly up to 22.9 µM
How it was run: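 The readout is membrane depolarisation from a cAMP-sensing CNG channel, detected with a potential dye at ex 535/em 590. Cells were HEK293-derived (endogenous PDE-IV) at 1000 cells/well, titrated up to 22.9 uM final.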

[10] = molecular target: Cytochrome P450 2C9 (Homo sapiens) (UniProt P11712); assay: qHTS Assay for Inhibitors and Substrates of Cytochrome P450 2C9 (AID 883); conditions: recombinant CYP2C9, luciferin-H luminescence, 60 min; series mostly up to 57.1 µM; note: nearly all actives have a fitted effect of over 60% in size; note: potency is the fitted concentration of half-maximal effect
How it was run: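 Turnover of Luciferin-H (100uM, KM) by 10nM human CYP2C9 was measured over 60 min at 37C with NADPH regeneration; inhibitors and some substrates reduce luminescence. Data normalized to sulphaphenazole 57uM.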

[11] = molecular target: Cytochrome P450 3A4 (Homo sapiens) (UniProt P08684); assay: qHTS Assay for Activators of Cytochrome P450 3A4 (AID 885); conditions: recombinant CYP3A4, Luciferin-PPXE luminescence, 60 min; series mostly up to 57.1 µM; note: nearly all actives have a fitted effect of over 65% in size
How it was run: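 Steps: enzyme/substrate mix dispensed; compound added, 10 min RT; NADPH regeneration solution added, 60 min RT; luciferin detection buffer stops reaction; 20 min later luminescence measured.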

[12] = Confirmation and Secondary Assay for Modulators of Hemoglobin Beta Chain Splicing at IVS2 654 locus (AID 910); conditions: HeLa EGFP-654 splicing reporter, GFP fluorescence, 48 h; series mostly up to 38.3 µM;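 note: HeLa cells stably carrying EGFP split by mutant beta-globin IVS2-654 intron; % of control where 0% means no effect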
How it was run: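 Readout: per-well total peak green fluorescence (488 nm ex, 500–520 nm em) from objects 5–250 µm, reflecting correct splicing of an EGFP-654 reporter. Compounds were applied for 2 days at 37 °C to overnight-plated HeLa EGFP-654 cells; controls were DMSO and 500 nM IVS2-654 PNA.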

[13] = Confirmation and Secondary Assay for Modulators of Hemoglobin Beta Chain Splicing at IVS2 705 locus (AID 930); conditions: HeLa EGFP-705 splicing reporter, GFP fluorescence, 48 h; series mostly up to 38.3 µM;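 note: HeLa cells stably expressing the EGFP-705 splicing reporter; GFP fluorescence per well restored by corrected splicing of the IVS2-705 intron in EGFP; % of control where 0% means no effect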
How it was run: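 Read-out: total peak GFP fluorescence per well (488 nm excitation, 500-520 nm emission) by laser-scanning cytometry. Cells: HeLa EGFP-705 splicing reporter, 2 days compound exposure in Optimem/2% FCS.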

[14] = qHTS Assay for Lipid Storage Modulators (AID 1519; calls by dose curve); conditions: Drosophila S3 cells, BODIPY lipid droplet/cell ratio, laser cytometry, cells loaded with oleic acid; for activity change, negative = inhibition: at 57.5 µM (top of the series)
How it was run: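 Cells seeded at 5,000 per well were treated with compounds over a concentration series and loaded with oleic acid (400 uM, as added). Lipid droplet fluorescence (488 nm excitation, 500-530 nm channel) was read by laser-scanning cytometry and normalized to 20 uM Triacsin C.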

[15] = molecular target: Ubiquitin carboxyl-terminal hydrolase 1 (Homo sapiens) (UniProt O94782); assay: Inhibitors of USP1/UAF1: Pilot qHTS (AID 504865); conditions: purified USP1/UAF1, Ub-rhodamine cleavage fluorescence; series mostly up to 54.9 µM;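 note: rhodamine fluorescence freed from ubiquitin-rhodamine substrate followed over time; top concentration of the series differs between compounds; % is set by controls: 0 for no effect and ±100 for the full control effect; nearly all actives have a fitted effect of over 35% in size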
How it was run: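 Enzyme-free wells gave the negative control, while test wells held 1nM USP1/UAF1 preincubated with compound for 15 min at room temperature. Ub-Rho at 150nM final started the reaction, and fluorescence at 480/540 nm was recorded kinetically.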

[16] = Primary qHTS for small molecule stabilizers of the endoplasmic reticulum resident proteome: Secreted ER Calcium Modulated Protein (SERCaMP) assay (AID 1508630); conditions: SH-SY5Y GLuc-SERCaMP (Gaussia luciferase released on ER calcium loss) secretion, thapsigargin, luminescence; series mostly up to 38.4 µM; note: % is set by controls: 0 for no effect and ±100 for the full control effect
How it was run: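 GLuc-SERCaMP-expressing SH-SY5Y cells, pretreated 16 h with compound, are challenged with thapsigargin to empty ER calcium stores; after 4 h, coelenterazine is added directly to the medium and luminescence is imaged.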

[17] = qHTS Assay for Identification of Small Molecule Agonists for Hypoxia Response Element Signaling Pathway (AID 914; active = well fitted activation curve with a large enough effect in the signal ratio, with a control signal flat, not every such curve was filed as active; the % refers to the signal ratio; note: % of control where 0% means no effect); conditions: ME-180 (cervical carcinoma) HRE-bla reporter, beta-lactamase ratio, CoCl2, 17 h; activation: stronger effect = higher value
How it was run: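 HRE-bla ME-180 cells, overnight plating in Opti-MEM with 0.5% dialyzed FBS; cpd titration + EC50 CoCl2, 17 h, 37 degrees Celsius; CCF4 2.5 h RT; 460/530 nm ratio; AC50.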

[18] = molecular target: Cytochrome P450 3A4 (Homo sapiens) (UniProt P08684); assay: qHTS Assay for Inhibitors and Substrates of Cytochrome P450 3A4 (AID 884); conditions: recombinant CYP3A4, Luciferin-PPXE luminescence; series mostly up to 57.1 µM; note: potency is the fitted concentration of half-maximal effect; nearly all actives have a fitted effect of over 50% in size
How it was run: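 20 nM human CYP3A4 with 25 uM Luciferin-PPXE (at KM) in 200 mM KPO4, preincubated 10 min with compound; NADPH regeneration started a 60 min RT reaction. Luciferin detected by luminescence, normalized to 57 uM ketoconazole as full inhibition.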

[19] = molecular target: Cytochrome P450 2C19 (Homo sapiens) (UniProt P33261); assay: qHTS Assay for Inhibitors and Substrates of Cytochrome P450 2C19 (AID 899); conditions: recombinant CYP2C19, luciferin-H EGE luminescence; series mostly up to 57.1 µM; note: potency is the fitted concentration of half-maximal effect; nearly all actives have a fitted effect of over 60% in size
How it was run: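 Reactions contain 5nM enzyme, 10uM Luciferin-H EGE (KM) and 50mM KPO4; compound preincubates 10 min at 37C, NADPH regeneration starts turnover for 60 min. Luminescence after detection reagent gives activity.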

[20] = measured here: cell count channel max response
[21] = measured here: lipid channel max response

Chain of Cytochrome P450 3A4 (Homo sapiens) (P08684 whole entry, looked up): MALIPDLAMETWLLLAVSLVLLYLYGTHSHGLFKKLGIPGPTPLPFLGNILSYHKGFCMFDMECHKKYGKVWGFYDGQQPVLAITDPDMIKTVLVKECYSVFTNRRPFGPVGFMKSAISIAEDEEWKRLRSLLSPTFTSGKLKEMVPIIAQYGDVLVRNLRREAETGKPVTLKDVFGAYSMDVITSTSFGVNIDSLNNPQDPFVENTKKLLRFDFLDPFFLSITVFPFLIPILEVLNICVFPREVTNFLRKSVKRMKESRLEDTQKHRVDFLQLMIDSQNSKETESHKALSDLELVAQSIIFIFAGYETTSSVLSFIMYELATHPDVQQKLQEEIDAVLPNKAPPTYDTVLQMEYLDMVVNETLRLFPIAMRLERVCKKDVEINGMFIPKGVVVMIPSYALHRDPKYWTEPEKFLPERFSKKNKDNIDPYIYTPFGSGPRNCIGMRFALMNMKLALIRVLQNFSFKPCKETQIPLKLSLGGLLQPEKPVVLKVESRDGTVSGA
Chain of Cytochrome P450 1A2 (Homo sapiens) (P05177 whole entry, looked up): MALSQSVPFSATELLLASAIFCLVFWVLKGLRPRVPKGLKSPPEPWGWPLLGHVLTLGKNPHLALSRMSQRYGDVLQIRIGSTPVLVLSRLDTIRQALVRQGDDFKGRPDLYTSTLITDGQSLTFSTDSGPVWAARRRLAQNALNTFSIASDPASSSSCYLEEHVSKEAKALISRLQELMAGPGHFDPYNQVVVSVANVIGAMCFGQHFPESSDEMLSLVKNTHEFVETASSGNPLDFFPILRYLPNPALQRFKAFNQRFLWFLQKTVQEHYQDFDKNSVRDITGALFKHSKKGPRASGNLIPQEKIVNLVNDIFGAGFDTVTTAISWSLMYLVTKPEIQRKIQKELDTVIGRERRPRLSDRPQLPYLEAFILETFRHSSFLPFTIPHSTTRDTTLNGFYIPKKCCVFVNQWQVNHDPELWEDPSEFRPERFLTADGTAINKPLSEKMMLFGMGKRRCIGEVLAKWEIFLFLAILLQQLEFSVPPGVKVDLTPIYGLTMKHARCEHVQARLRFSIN
Chain of Lysosomal acid glucosylceramidase (Homo sapiens) (P04062 whole entry, looked up): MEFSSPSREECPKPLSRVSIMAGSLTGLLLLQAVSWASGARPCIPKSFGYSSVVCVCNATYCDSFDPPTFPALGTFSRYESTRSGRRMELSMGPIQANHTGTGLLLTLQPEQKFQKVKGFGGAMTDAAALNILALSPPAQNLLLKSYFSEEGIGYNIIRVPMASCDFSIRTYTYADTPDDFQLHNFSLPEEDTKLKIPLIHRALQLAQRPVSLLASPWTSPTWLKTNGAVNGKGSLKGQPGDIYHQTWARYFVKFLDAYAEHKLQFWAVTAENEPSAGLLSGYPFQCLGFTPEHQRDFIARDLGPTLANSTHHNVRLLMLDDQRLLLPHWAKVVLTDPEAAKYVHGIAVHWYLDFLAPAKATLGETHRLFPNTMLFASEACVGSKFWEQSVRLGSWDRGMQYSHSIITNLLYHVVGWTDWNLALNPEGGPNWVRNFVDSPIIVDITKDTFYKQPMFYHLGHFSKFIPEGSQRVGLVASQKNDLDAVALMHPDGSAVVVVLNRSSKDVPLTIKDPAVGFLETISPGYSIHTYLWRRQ
Chain of Glucocorticoid receptor (Homo sapiens) (P04150 whole entry, looked up, the tested form may be a part): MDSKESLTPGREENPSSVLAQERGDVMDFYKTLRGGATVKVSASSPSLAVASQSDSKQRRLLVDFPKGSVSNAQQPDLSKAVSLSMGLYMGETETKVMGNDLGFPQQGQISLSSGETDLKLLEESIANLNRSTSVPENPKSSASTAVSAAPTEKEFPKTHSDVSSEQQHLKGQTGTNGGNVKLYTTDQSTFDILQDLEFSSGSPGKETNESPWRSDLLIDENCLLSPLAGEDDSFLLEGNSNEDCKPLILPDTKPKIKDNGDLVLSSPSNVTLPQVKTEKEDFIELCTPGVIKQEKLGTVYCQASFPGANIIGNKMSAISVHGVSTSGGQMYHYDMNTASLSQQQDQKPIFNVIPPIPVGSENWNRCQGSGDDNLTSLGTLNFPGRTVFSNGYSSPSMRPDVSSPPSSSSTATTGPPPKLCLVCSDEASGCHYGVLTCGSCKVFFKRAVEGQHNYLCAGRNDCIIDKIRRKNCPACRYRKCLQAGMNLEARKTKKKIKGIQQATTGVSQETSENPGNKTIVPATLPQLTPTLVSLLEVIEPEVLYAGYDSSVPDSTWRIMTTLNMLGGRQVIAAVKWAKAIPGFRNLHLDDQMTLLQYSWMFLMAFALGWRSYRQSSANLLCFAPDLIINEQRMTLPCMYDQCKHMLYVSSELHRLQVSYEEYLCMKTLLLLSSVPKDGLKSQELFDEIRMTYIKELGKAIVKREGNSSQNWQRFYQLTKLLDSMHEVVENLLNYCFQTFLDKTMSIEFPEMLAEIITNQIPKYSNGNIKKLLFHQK
Chain of 3',5'-cyclic-AMP phosphodiesterase 4B (Homo sapiens) (Q07343 whole entry, looked up): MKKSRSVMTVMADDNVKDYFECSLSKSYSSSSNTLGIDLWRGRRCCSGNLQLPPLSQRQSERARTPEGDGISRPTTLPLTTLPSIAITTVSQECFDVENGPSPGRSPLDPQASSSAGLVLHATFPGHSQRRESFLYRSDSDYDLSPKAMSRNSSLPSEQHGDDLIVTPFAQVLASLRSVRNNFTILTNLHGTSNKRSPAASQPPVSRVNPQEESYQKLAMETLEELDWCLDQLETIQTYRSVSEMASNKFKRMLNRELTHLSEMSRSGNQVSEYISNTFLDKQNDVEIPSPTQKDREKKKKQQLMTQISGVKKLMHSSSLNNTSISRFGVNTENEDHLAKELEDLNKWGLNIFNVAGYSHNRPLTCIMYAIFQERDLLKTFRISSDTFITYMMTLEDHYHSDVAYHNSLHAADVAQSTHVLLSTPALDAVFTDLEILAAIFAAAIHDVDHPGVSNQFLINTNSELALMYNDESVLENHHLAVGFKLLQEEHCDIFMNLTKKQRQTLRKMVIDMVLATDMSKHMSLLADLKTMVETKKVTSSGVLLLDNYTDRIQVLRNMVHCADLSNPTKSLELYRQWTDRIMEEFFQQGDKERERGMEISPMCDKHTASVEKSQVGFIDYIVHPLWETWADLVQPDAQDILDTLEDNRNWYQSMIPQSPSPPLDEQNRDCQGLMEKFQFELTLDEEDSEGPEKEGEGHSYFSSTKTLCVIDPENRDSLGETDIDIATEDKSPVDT
Chain of Ubiquitin carboxyl-terminal hydrolase 1 (Homo sapiens) (O94782 whole entry, looked up): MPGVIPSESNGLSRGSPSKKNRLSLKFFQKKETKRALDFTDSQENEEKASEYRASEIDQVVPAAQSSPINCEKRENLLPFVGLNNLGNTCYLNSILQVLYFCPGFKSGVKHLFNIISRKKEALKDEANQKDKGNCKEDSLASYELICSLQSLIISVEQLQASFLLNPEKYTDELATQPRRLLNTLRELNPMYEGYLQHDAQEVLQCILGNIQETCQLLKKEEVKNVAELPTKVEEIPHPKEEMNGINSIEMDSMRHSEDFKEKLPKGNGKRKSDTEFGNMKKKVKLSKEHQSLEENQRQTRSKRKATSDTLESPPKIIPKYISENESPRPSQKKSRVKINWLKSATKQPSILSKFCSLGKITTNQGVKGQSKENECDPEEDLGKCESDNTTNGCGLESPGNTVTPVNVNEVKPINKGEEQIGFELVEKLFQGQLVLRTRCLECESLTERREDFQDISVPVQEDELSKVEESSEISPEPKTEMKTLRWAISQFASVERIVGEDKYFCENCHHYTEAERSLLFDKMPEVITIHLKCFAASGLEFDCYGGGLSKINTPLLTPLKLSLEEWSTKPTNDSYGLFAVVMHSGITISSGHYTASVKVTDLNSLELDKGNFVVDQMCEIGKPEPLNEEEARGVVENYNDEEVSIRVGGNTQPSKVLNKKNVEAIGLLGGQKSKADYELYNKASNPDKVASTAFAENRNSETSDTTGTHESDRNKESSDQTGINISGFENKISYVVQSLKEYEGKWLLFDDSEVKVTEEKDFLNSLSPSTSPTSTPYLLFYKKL
Chain of Cytochrome P450 2C19 (Homo sapiens) (P33261 whole entry, looked up): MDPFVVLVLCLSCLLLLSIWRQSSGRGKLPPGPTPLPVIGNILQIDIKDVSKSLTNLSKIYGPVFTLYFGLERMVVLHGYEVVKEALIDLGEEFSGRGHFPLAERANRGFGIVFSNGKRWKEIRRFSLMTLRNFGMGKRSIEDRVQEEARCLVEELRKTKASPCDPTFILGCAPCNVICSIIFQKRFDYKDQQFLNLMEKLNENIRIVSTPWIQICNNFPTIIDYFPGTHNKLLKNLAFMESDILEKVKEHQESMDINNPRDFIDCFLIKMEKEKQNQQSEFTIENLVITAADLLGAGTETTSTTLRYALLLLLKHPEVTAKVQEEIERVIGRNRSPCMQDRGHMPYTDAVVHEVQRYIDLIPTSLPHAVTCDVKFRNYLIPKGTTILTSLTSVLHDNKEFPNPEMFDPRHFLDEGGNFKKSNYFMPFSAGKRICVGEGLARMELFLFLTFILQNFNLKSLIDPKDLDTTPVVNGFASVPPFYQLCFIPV
Chain of Cytochrome P450 2C9 (Homo sapiens) (P11712 whole entry, looked up): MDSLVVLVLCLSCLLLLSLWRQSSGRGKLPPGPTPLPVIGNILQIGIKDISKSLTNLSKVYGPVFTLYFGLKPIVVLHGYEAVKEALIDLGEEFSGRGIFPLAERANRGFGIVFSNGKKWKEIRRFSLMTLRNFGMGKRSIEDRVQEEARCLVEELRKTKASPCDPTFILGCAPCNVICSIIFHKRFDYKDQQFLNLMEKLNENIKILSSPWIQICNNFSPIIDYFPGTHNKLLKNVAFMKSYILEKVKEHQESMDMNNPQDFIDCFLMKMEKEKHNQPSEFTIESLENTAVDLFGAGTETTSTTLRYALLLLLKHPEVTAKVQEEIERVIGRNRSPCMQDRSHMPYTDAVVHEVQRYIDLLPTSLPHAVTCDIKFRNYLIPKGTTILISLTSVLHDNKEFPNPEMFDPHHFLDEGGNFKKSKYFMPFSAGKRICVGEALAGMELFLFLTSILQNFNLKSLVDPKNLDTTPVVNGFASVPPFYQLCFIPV

CN(C)c1ccnc(-c2cccc(NS(C)(=O)=O)c2)n1
inactive: Potency [1] > 11.4 µM | activity change, negative = inhibition [2] -6.35% | activity change, negative = inhibition [4] 0.933% | activity, negative = inhibition [5] 3.11% | Potency [6] > 46 µM | Potency [7] > 46 µM | outcome [8] | Potency [9] | activity change, negative = inhibition [10] 2.49% [at 2.29 µM] | Potency [11] | outcome [12] | outcome [13] | activity change, negative = inhibition [14] 11.6% | Potency [15] | Potency [16]
20%: max response [14, 21]
7.48%: max response [14, 20]
active: Potency [3] 1.58 µM

COCCNc1ccnc(-c2ccccc2CN(C)C)n1
-5.81%: max response [14, 20]
active: Potency [3] 5.01 µM
inactive: Potency [1] > 11.4 µM | activity change, negative = inhibition [2] 3.13% | activity change, negative = inhibition [4] -0.192% | activity, negative = inhibition [5] 11.3% | Potency [6] > 46 µM | Potency [7] > 46 µM | outcome [8] | Potency [9] | outcome [12] | outcome [13] | activity change, negative = inhibition [14] 1.95% | Potency [15] | Potency [16]
7.72%: max response [14, 21]

COCCNc1nc(-c2ccccc2CN(C)C)nc2ccccc12
2.38%: max response [14, 20]
inactive: Potency [1] > 11.4 µM | activity change, negative = inhibition [2] 4.08% | activity change, negative = inhibition [4] -0.773% | activity, negative = inhibition [5] 10% | Potency [6] > 46 µM | Potency [7] > 46 µM | outcome [8] | Potency [9] | Potency [11] | outcome [12] | activation [17] 2.67% | outcome [13] | activity change, negative = inhibition [14] 3.16% | Potency [15] | Potency [16]
active: Potency [3] 10 µM
6.21%: max response [14, 21]

CN(C)Cc1ccccc1-c1cc(Nc2ccccc2)ncn1
5.64%: max response [14, 20]
active: Potency [3] 15.8 µM
inactive: Potency [1] > 11.4 µM | activity change, negative = inhibition [2] 1.09% | activity change, negative = inhibition [4] -10.2% | activity, negative = inhibition [5] 9.68% | Potency [6] > 46 µM | Potency [7] > 46 µM | outcome [8] | Potency [9] | outcome [12] | outcome [13] | activity change, negative = inhibition [14] 4.87% | Potency [15] | Potency [16]
12.4%: max response [14, 21]

N#Cc1cccc(-c2cncnc2NCc2cccs2)c1
15.7%: max response [14, 20]
inactive: Potency [1] > 11.4 µM | activity change, negative = inhibition [2] -2.15% | activity change, negative = inhibition [4] -0.972% | activity, negative = inhibition [5] 3.27% | Potency [6] > 46 µM | Potency [7] > 46 µM | outcome [8] | Potency [11] | activity change, negative = inhibition [14] 6.17% | Potency [15] | Potency [16]
18.5%: max response [14, 21]
active: Potency [3] 1.58 µM | Potency [18] 1.26 µM | Potency [19] 7.94 µM

c1csc(CNc2ncncc2-c2ccc3c(c2)OCO3)c1
active: Potency [3] 0.2 µM | Potency [10] 0.316 µM | Potency [19] 0.794 µM
inactive: Potency [1] > 11.4 µM | activity change, negative = inhibition [2] -9.82% | activity change, negative = inhibition [4] -6.2% | activity, negative = inhibition [5] 6.16% | Potency [6] > 46 µM | Potency [7] > 46 µM | outcome [8] | outcome [12] | outcome [13] | activity change, negative = inhibition [14] 6.61% | Potency [15] | Potency [16]
0.346%: max response [14, 20]
8.95%: max response [14, 21]
